Screening data as filed in PubChem BioAssay.
PolyA inh: polyadenylation inhibitors in yeast reporter cells, primary screen, luminescence, S. cerevisiae | actives 0.02% (n = 300,000) | S. cerevisiae SKY197-pL101 polyadenylation reporter, beta-gal luminescence; efflux-impaired pdr1/pdr3 knockout yeast; score 100 = 6 SD above DMSO | activity score, % at 12 µM;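 active = lowest replicate activity score at least 50, where 100 means six control SD above control mean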;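 also: yeast exposed to compound for 9 h at 30 °C; higher score means more reporter readthrough which indicates perturbed polyadenylation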
HTR5A ag ctr: HTR5A agonists in luminescence cell assay, primary screen, counter-screen for OPRM1-OPRD1 heterodimer agonist project, full-deck HTS. 5-hydroxytryptamine receptor 5A (Homo sapiens), P47898. cell-based. activation, % at 9.3 µM. actives 0.61% (n = 340,000); in the data active = activation mostly above about 9.5%, no sharp cut-off; inactive = mostly below about 7.6%;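 also: 0% = cells with vehicle only and 100% = reference agonist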
Target sequence (P47898 whole entry, looked up): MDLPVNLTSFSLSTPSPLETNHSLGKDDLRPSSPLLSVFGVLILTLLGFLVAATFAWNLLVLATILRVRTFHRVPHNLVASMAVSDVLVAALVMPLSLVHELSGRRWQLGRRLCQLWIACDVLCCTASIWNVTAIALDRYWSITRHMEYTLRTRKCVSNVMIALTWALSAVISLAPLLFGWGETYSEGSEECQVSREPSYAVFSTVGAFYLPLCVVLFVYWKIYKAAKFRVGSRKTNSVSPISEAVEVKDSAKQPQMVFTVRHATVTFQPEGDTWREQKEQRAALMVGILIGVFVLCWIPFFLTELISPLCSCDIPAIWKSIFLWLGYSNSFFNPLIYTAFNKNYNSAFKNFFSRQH
HTR5A inv ctr: HTR5A inverse agonists in luminescence cell assay, primary screen, counter-screen for OPRM1-OPRD1 heterodimer inverse agonist project, full-deck HTS. AID 504634, 2011. actives 0.083% (n = 340,000). 5-hydroxytryptamine receptor 5A (Homo sapiens), P47898. inhibition, % at 9.3 µM. HTR5A cell line, inverse agonism; in the data active = inhibition mostly above about 23%, no sharp cut-off; inactive = mostly below about 18%;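 also: 0% = cells with DMSO and 100% = no-cell wells with DMSO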
OPRM1-OPRD1 inv: inverse agonists of MOR-DOR heterodimerization, primary screen, cell-based, luminescence; Mu-type opioid receptor (Homo sapiens) + Delta-type opioid receptor (Homo sapiens), …; cell-based MOR-DOR heterodimer luminescence, inverse agonism; inhibition, % at 9.3 µM; actives 0.21% (n = 340,000); AID 504357, 2011; in the data active = inhibition above about 22%, passing the limit was not always enough;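 also: 0% = cells with DMSO and 100% = wells without cells with DMSO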
MOR-DOR ag-1: agonists of OPRM1-OPRD1 heterodimerization, primary screen, cell-based, luminescence | Mu-type opioid receptor (Homo sapiens) + Delta-type opioid receptor (Homo sapiens), … | cells | activation, % at 9.3 µM | actives 0.3% (n = 340,000) | AID 504326, 2011;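 also: 0% = vehicle-treated cells and 100% = reference agonist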
NALP1 yeast inh: NALP1 inflammasome inhibitors in reconstituted yeast, colorimetric, S. cerevisiae, triplicate retest | S. cerevisiae NALP1/ASC/caspase-1 growth, X-gal OD620, 72 h | inhibition, % at 10 µM | actives 0.61% (n = 280,000) | AID 2071, 2009; in the data active = inhibition mostly above about 24%, no sharp cut-off; inactive = mostly below about 32%
MOR-DOR ag-2: OPRM1-OPRD1 heterodimerization promoters, counter-screen for HTR5A agonist project, cell-based, luminescence. shares compounds with HTR5A ag ctr. U2OS counter-screen cells, complementation luminescence, 3 h. activation, % at 9.3 µM. actives 13% (n = 800). AID 504913, 2011
HTR5A ag conf: HTR5A agonists, retest of hits, confirmation, cell-based, luminescence; actives 17% (n = 800); AID 504915, 2011; shares compounds with HTR5A ag ctr; HTR5A agonist cell assay; activation, % at 9.3 µM; in the data active = activation above about 17%;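 also: 0% = cells with vehicle only and 100% = full reference agonist response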
* hit, by the source's call; nt = not tested or not shown. Compounds with a hit are over-represented: about 1.6% of the library has one in this group of screens. Rule as the data show it, unless noted: active = activation above about 18%; inactive = the rest.

SMILES | PolyA inh | HTR5A ag ctr | HTR5A inv ctr | OPRM1-OPRD1 inv | MOR-DOR ag-1 | NALP1 yeast inh | MOR-DOR ag-2 | HTR5A ag conf
Cc1ccc(C)c(NC(=O)COC(=O)CNC(=O)c2ccccc2Cl)c1 | 3 | 2 | -7 | 7 | -1 | -7 | nt | nt
CCN(CC)CCCNc1ccc(-c2nnc(-c3ccc(OCC(C)C)cc3)o2)cn1 | 15 | 18* | -49 | -1 | 0 | 22 | 10 | 1
C/C(=N\N)c1c(-c2ccccc2)c2cc(C)ccc2[nH]c1=O | 1 | 1 | -15 | 0 | 0 | 23 | nt | nt
CCn1c(N2CCN(S(=O)(=O)c3ccc(OC)cc3)CC2)nc2ccccc21 | -18 | 18* | -69 | 4 | -1 | 1 | 3 | 37*
CC(=O)Oc1ccc(C(=O)O)c(OC(C)=O)c1 | -1 | 3 | -9 | 10 | -2 | 6 | nt | nt
O=C(/C=C/c1cccc(F)c1)OCC(=O)N1CCc2ccccc21 | nt | 18* | -46 | -5 | 1 | nt | 1 | -1
CCCCOc1ccc(OCCNC(=O)C2CCCN2C(=O)Nc2ccccc2)cc1 (stereo unspecified) | 1 | 17* | -50 | -5 | 1 | 19 | 14 | -2
COc1ccc(OC)c(Nc2nc(N)nc(CCl)n2)c1 | -3 | 17* | -53 | -1 | 0 | nt | 1 | 10
CN(CC(=O)Nc1cccc(F)c1)C(=O)c1ccc(-n2cncn2)c([N+](=O)[O-])c1 | 5 | 4 | -9 | 2 | 0 | nt | nt | nt
COc1ccc2nc(N3CCCC(C(=O)NCCCN4C(C)CCCC4C)C3)sc2c1 (stereo unspecified) | -5 | -3 | 7 | -4 | 1 | 13 | nt | nt
CC1(C)Cc2c(C#N)c(SCCC#N)nc(N3CCOCC3)c2CS1 | -8 | 15* | -8 | 1 | 0 | 6 | 1 | 3
COc1ccc(CCNC(=O)CCn2c(SCC(=O)N3CCCC3)nc3ccccc3c2=O)cc1OC | -19 | 6 | -16 | 9 | -2 | nt | nt | nt
Cc1noc(C)c1COc1ccccc1C(=O)NC(C)c1ccc(F)cc1 (stereo unspecified) | nt | -1 | -3 | 4 | -1 | nt | nt | nt
CC(C)(C)C1CCC(=NNC(=O)c2cc3c(s2)CCCC3)CC1 (stereo unspecified) | 10 | 2 | -2 | -10 | 2 | 16 | nt | nt
COc1ccccc1C(CNC(=O)c1cccc(NS(=O)(=O)c2ccc(C)c(F)c2)c1)N1CCCC1 (stereo unspecified) | 11 | 44* | -97 | -4 | 1 | nt | 2 | 41*
NC(=O)CSc1nnc(-c2ccco2)n1-c1ccccc1 | -1 | -3 | 10 | 9 | -2 | 4 | nt | nt
CC1CCCCN1Cc1c(C#N)c2ccccc2n1C (stereo unspecified) | 32 | 21* | -57 | -21 | 4 | -3 | 3 | 2
COc1cccc(Nc2ccc(-n3ccnc3)nn2)c1 | -13 | -1 | 2 | 18 | -3 | -2 | nt | nt
O=C1CCCN1C(=O)CSc1ccc2ccccc2n1 | nt | 5 | 6 | 8 | -2 | nt | nt | nt
CC(C)(C)c1ccc(OCC(=O)N2CCN(c3ccccn3)CC2)cc1 | nt | 15* | -37 | 1 | 0 | nt | 18 | 17*
Cc1ccc(NC(=O)c2ccc(Cl)c(S(=O)(=O)N3CCCCCC3)c2)nc1 | 11 | 1 | -2 | -2 | 0 | nt | nt | nt
COC(=O)C1=C(C)N(c2cc(Cl)cc(Cl)c2)C(=O)C1 | 3 | 15* | 2 | -8 | 1 | -19 | 0 | -2
COc1ccc(-c2nc(C#N)c(N3CCc4ccccc4C3)o2)cc1OC | -10 | 18* | -42 | 9 | -2 | 9 | 0 | 1
Cc1onc(-c2ccccc2Cl)c1C(=O)NCCN1Cc2ccccc2C1=O | 14 | 29* | -77 | -12 | 2 | -5 | 0 | -2
COc1ccc(C(C)=O)cc1CS(=O)(=O)CC(=O)NCCc1c[nH]c2ccccc12 | nt | 18* | -49 | 4 | -1 | nt | 1 | 5
SMILES | PolyA inh | HTR5A ag ctr | HTR5A inv ctr | OPRM1-OPRD1 inv | MOR-DOR ag-1 | NALP1 yeast inh | MOR-DOR ag-2 | HTR5A ag conf
Cc1cccnc1NC(=O)C1COc2ccccc2O1 (stereo unspecified) | 8 | 4 | -11 | 18 | -3 | 2 | nt | nt
NC(=O)C1=C(N=C2CCCCC2)CCCC1 | nt | 18* | -69 | 15 | -3 | nt | 0 | 6
O=C1Nc2ccccc2C1(O)Cc1ccncc1 (stereo unspecified) | 12 | -2 | -2 | 9 | -2 | 10 | nt | nt
CNC(=O)CCCCC(=O)N/N=C/c1ccc(Cl)cc1Cl | -14 | 15* | -10 | 3 | -1 | nt | 31* | -2
C(=C\c1nc(-c2ccccc2)no1)/c1ccccc1 | 8 | 3 | 18 | -9 | 2 | 41 | nt | nt
Cn1c(NC(=O)c2cccc(Cn3cc(Cl)cn3)c2)nc2ccccc21 | -3 | 2 | -7 | -7 | 1 | -5 | nt | nt
CCCCCCCN1CCC(=O)N([C@H](CO)CC(C)C)CC1 | -12 | 3 | 20 | 11 | -2 | 37 | nt | nt
CN(C)CCCN(C(=O)CCOc1ccccc1)c1nc2ccc(F)cc2s1 | nt | 18* | -52 | 7 | -1 | 17 | 3 | -2
CC(=O)c1ccc(OC(=O)CCc2nc3ccccc3s2)cc1 | -21 | nt | nt | nt | nt | -6 | nt | nt
C=CCn1c(Br)nc2c1c(=O)[nH]c(=O)n2C | 6 | 18* | -47 | -1 | 0 | 15 | -1 | -1
O=C(CN1CCCCC1)n1c2ccccc2c2ccccc21 | -23 | 24* | -63 | -12 | 2 | 10 | 13 | 4
Cc1cc(C(C)(C)C)c(O)c(C)c1CC1=NCCN1 | 12 | 84* | -232 | 6 | -1 | -13 | 0 | 86*
Cc1ccc(Cn2c(=N)n(CC(=O)c3ccccc3)c3ccccc32)cc1 | -14 | 21* | -61 | -63 | 9 | 23 | 11 | 6
CCCCC(C(=O)NC1CCCC1)N(C(=O)c1snc(C(N)=O)c1N)c1ccc(F)cc1 (stereo unspecified) | -4 | 3 | -28 | -25 | 5 | 12 | nt | nt
COC(=O)c1c(C(=O)OC)c2n(c1C)Cc1ccccc1C2 | -5 | 15* | 1 | 6 | -1 | 0 | 0 | 3
